High-throughput results (PubChem BioAssay)
Sampled rows, rich in hits. Any-hit rate of the full collection: about 2.8%.
PAFAH1B2 FP inh: PAFAH1B2 (human) inhibition. P68402. recombinant PAFAH1B2, FP-rhodamine activity probe, fluorescence polarization. inhibition, % at 3.39 µM. 340,000 compounds, 1.2% hits. AID 492953;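 active = inhibition above the mean of all tested compounds plus 3 SD, cut at about 24% in these data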
Target sequence (P68402 whole entry, looked up): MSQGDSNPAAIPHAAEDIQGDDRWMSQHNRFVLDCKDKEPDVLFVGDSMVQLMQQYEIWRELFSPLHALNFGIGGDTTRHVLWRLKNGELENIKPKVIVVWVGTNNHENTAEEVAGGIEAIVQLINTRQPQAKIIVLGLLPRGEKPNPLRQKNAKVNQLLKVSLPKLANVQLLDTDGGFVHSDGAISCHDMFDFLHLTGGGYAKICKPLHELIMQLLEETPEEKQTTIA
PAFAH2 inh: inhibitors of human PAFAH2 | 340,000 compounds, 0.99% hits | recombinant PAFAH2, FP-rhodamine activity probe, fluorescence polarization | inhibition, % at 3.39 µM | Q99487;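 active = inhibition above the mean over all tested compounds plus 3 SD, cut at about 30% in these data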;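 note: inhibitors block probe labeling of enzyme so polarization drops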
HTRA1 inhibitor: blocks human HTRA1 serine peptidase | 340,000 compounds, 0.5% hits | inhibition, % at 5.96 µM | recombinant HTRA1, FP-rhodamine activity-based probe, fluorescence polarization | Q92743; in the data active = inhibition above about 36%
PAFAH1B3 FP inh: inhibitors of human PAFAH1B3; Q15102; recombinant PAFAH1B3, FP-rhodamine probe, fluorescence polarization; inhibition, % at 3.39 µM; 340,000 compounds, 0.28% hits;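 active = inhibition above the screen-wide average of all tested compounds plus 3 SD, cut at about 25% in these data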
Target sequence (Q15102 whole entry, looked up): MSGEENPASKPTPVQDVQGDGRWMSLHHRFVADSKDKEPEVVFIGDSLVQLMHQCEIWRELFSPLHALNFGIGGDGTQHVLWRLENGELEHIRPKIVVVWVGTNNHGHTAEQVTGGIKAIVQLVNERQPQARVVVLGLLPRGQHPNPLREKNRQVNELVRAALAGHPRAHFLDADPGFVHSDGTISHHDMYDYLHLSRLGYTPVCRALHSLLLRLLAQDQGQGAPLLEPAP
pPAFAH inh: pPAFAH (human) enzyme inhibition. inhibition, % at 3.39 µM. AID 463082. recombinant pPAFAH, FP-rhodamine probe fluorescence polarization. Q13093. 330,000 compounds, 1.5% hits;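 active = inhibition above the mean inhibition across the screen plus 3 SD, cut at about 25% in these data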;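 note: inhibitors block binding of the rhodamine activity-based probe so polarization drops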
DAGLB inhibitor: diacylglycerol lipase beta (human) inhibition; inhibition, % at 5.17 µM; 340,000 compounds, 0.059% hits; Q8NCG7; HEK293T DAGLB membrane lysate, EnzChek fluorogenic substrate; AID 504411; in the data active = inhibition above about 34%
PAFAH2 FP conf: PAFAH2 (human) inhibition, confirmed | shares compounds with PAFAH2 inh | recombinant PAFAH2, FP-rhodamine activity probe, fluorescence polarization | inhibition, % at 3.39 µM | 2,300 compounds, 65% hits | AID 493030;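 active = mean inhibition over three repeats above a set limit taken from the earlier primary screen, cut at about 30% in these data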;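 note: inhibitor blocks binding of rhodamine activity probe so polarization falls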
Numbers stand for hits; – = inactive; · = not tested or not shown.

SMILES	PAFAH1B2 FP inh	PAFAH2 inh	HTRA1 inhibitor	PAFAH1B3 FP inh	pPAFAH inh	DAGLB inhibitor	PAFAH2 FP conf
CCc1ccc(NC(=O)COC(=O)CCC2CCCC2)cc1	–	–	–	–	–	–	·
Cc1ccsc1C(=O)OCC(=O)NC1CC1	–	33	–	–	–	–	–
COC(=O)c1ccc(CNC(=O)COC(=O)CCN2C(=O)C3CC=CCC3C2=O)cc1 (stereo not given)	–	–	–	–	–	–	·
COc1cc(/C=C/C(=O)OCC(=O)Nc2ccc([N+](=O)[O-])cc2)ccc1O	–	78	–	–	–	–	81
O=C(CCc1ccccc1)Nc1ccccc1C(=O)NCc1ccco1	–	30	–	–	–	–	30
COc1cscc1C(=O)O	–	–	–	–	–	–	·
O=C(Nc1ccccc1C(=O)NCc1ccco1)c1ccccc1	–	–	–	–	–	–	·
N[C@@H](Cc1c[nH]c2ccc(O)cc12)C(=O)O	–	–	–	–	–	–	·
O=C1CCCC/C=C\C[C@H](CC(=O)N(CCO)Cc2ccccc2)C(=O)N[C@@H](c2ccccc2)CO1	–	48	–	–	–	–	33
Cc1ccc(C(=O)OCC(=O)NCc2ccco2)cc1S(=O)(=O)N1CCOCC1	–	44	–	–	–	–	39
CCOCC(=O)OCC(=O)NC12CC3CC(CC(C3)C1)C2	–	–	–	–	–	–	·
CC1CCC(NC(=O)C2CCC(CNc3c(N4CCCCC4)c(=O)c3=O)CC2)CC1 (stereo not given)	–	–	–	–	–	–	·
Cc1cc(C)cc(NC(=O)COC(=O)c2ccc3c(c2)OCCO3)c1	–	72	–	–	–	–	77
O=C(COC(=O)c1ccc(F)c(S(=O)(=O)N2CCOCC2)c1)NCCc1ccc(F)cc1	–	30.1	–	–	–	–	–
COc1cc(C(=S)N2CCCCC2)ccc1OCC(=O)Nc1ccc(F)cc1	–	–	–	–	–	–	·
Cc1cccn2c(=O)c(C=O)c(N3CCC4(CC3)OCCO4)nc12	·	·	·	·	–	·	·
COc1ccc(OC)c(/C=C/C(=O)OCC(=O)Nc2cccc(C(C)=O)c2)c1	–	68	–	–	–	–	62
CN(C)c1ccc(C(=O)OCC(=O)NCCNC(=O)COC(=O)c2ccc(N(C)C)cc2)cc1	–	–	–	–	–	–	·
Cc1cc(NC(=O)COC(=O)c2ccccc2S(=O)(=O)N(C)c2ccccc2)no1	–	46	–	–	–	–	–
Cc1nsc2nc3c(F)c(F)c(F)c(F)c3cc12	–	–	–	–	–	–	·
CCOC(=O)NC(CC(=O)O)c1ccc(OCC)cc1 (stereo not given)	–	–	–	–	–	–	·
CC(=O)Nc1ccc(C(=O)NNC(=O)c2csc(N3CCOCC3)n2)cc1	·	·	–	·	·	–	·
O=C(NCCN1CCOCC1)c1ccc2ccccc2c1	–	–	–	–	–	–	·
CN(C)S(=O)(=O)c1cccc(C(=O)Nc2cc(S(=O)(=O)N3CCOCC3)ccc2O)c1	–	49.6	–	–	·	–	49.5
CCOc1cc(C(=O)OCC(=O)Nc2cc(C)on2)ccc1OCC(C)C	–	33	–	–	–	–	–
SMILES	PAFAH1B2 FP inh	PAFAH2 inh	HTRA1 inhibitor	PAFAH1B3 FP inh	pPAFAH inh	DAGLB inhibitor	PAFAH2 FP conf
CC1CCC(NC(=O)COC(=O)C2CC3CCCC(C2)C3=O)CC1 (stereo not given)	–	61.5	–	–	–	–	48.3
Cc1cc(C)c(-c2cc(NC(=O)COC(=O)c3ccc(CO)cc3)n(-c3ccccc3)n2)cc1C	–	31.7	–	–	–	–	–
COCCOC(=O)c1c(C)n(C)c2ccc(OC(=O)C3CC3)cc12	–	38.9	–	–	–	–	–
Cc1cccc(C)c1NC(=O)COC(=O)/C=C/c1ccc(S(=O)(=O)N2CCOCC2)cc1	–	44.9	–	–	–	–	–
CCOc1cc(C(=O)OCC(=O)NC(C)c2ccccc2)ccc1OCC(=O)N1CCOCC1 (stereo not given)	–	91.9	–	–	–	–	70.5
COC(=O)C1=CN(Cc2ccc(OC)cc2)C=C(C(=O)OC)C1c1cc(OC)c(OC)c(OC)c1	–	–	–	–	–	–	·
CCc1cc2c3c([nH]c2cc1S(=O)(=O)NCCCOC)CC(C)(C)CC3=O	–	–	–	–	–	–	·
Cc1ccc(C(=O)OCC(=O)Nc2ccc3c(c2)OCCO3)cc1C	–	58	–	–	·	–	52
COc1cc2c(cc1OC)-c1cc(OCc3cccnc3)nc(=O)n1CC2	–	61.3	–	–	·	–	53.8
O=C(COC(=O)C1CCN(c2ccc(C(F)(F)F)cn2)CC1)NCc1cccc(Cl)c1	–	–	–	–	·	–	·
O=C(NCCc1ccc(Cl)cc1)C1CC(=O)N(C2CCCC2)C1 (stereo not given)	–	104	–	–	–	–	–
Cc1ccc(N2C(=O)CC(Sc3ccccc3C(=O)O)C2=O)cc1 (stereo not given)	–	92	–	–	–	–	–
CCS(=O)(=O)N1CCN(c2ccc([N+](=O)[O-])c(NCC3CCCO3)c2)CC1 (stereo not given)	–	–	–	–	–	–	·
COc1ccc([C@H]2C[C@H](O)[C@@H](n3cc(C4CC4)nn3)CN2C(=O)c2cccs2)cc1	·	·	–	·	·	–	·
Cc1cccnc1NC(=O)Nc1cccc(F)c1	·	·	–	·	·	–	·
Clc1ccccc1CN1CCN(/N=C/C=C/c2ccco2)CC1	–	–	–	–	–	–	·
O=C(Nc1ccccc1C(=O)OCc1nnc(-c2ccccc2)o1)c1ccco1	–	–	–	–	–	–	·
O=C(COC(=O)c1ccc(Cl)nc1)Nc1ccc(Cl)cc1	–	36.0	–	–	·	–	32.8
O=C(COC(=O)/C=C/c1cccs1)NC1CC1	–	41	–	–	–	–	39
Cc1ccc(S(=O)(=O)N2CCOCC2)cc1C(=O)Nc1cc(S(=O)(=O)N2CCCCC2)ccc1O	–	30.3	–	–	·	–	–
O=C1CN(C(=O)C2CCC(=O)N(CCc3ccc(Cl)cc3)C2)CCN1 (stereo not given)	–	–	–	–	–	–	·
CCN1C(=O)N(C)C(N(O)C(=O)NC)C1(C)C (stereo not given)	–	55.7	–	–	–	–	–
COc1ccc(OC)c(/C=C/C(=O)Oc2ccc(C(C)=O)cc2)c1	–	–	–	–	–	–	·
O=[N+]([O-])c1ccc(N/N=C/c2cccc(O)c2)cc1	–	–	–	–	–	–	·
O=S(=O)(NCc1c(Cl)cccc1Oc1ccccc1)c1ccccc1	–	–	–	–	–	–	·
CCOCCOC(=O)NCCCCCCNC(=O)OCCOCC	–	60.1	–	–	–	–	47.1
CC(Sc1nnc(-c2ccncc2)n1C)C(=O)NCC1CCCO1 (stereo not given)	–	–	–	–	–	–	·
CCCCNc1c(-c2ccc(OC)c(SC3CCCCC3)c2)nc2cc(C)ccn12	–	–	–	–	–	–	·
O=c1cc(-c2ccccc2)oc2ccccc12	–	–	–	–	–	–	·
